Test results taken from PubChem BioAssay AID1567 (National Center for Advancing Translational Sciences (NCATS), 2009).
Results filed as inconclusive are left out. Active and inactive are the calls of the source. Calls follow the shape of the dose curve; as a rule, active = well fitted inhibition curve with a large enough effect; inconclusive = small, poorly fitted or top-dose-only effect, or effect the other way; inactive = no such curve, though single readings can be large or run the other way.

What follows are compounds tested against Thyroid hormone receptor beta (Homo sapiens) (UniProt P10828) (assay: Cell-based Gene Reporter Secondary Assay to Characterize qHTS Inhibitors of the Interaction of Thyroid Hormone Receptor and Steroid Receptor Coregulator 2). Conditions: WRO cells TRbeta TRE-luciferase, T3-stimulated, 16 h; series mostly up to 29.9 µM; activity change, negative = inhibition: at the top concentration.
Chain of Thyroid hormone receptor beta (Homo sapiens) (P10828 whole entry, looked up): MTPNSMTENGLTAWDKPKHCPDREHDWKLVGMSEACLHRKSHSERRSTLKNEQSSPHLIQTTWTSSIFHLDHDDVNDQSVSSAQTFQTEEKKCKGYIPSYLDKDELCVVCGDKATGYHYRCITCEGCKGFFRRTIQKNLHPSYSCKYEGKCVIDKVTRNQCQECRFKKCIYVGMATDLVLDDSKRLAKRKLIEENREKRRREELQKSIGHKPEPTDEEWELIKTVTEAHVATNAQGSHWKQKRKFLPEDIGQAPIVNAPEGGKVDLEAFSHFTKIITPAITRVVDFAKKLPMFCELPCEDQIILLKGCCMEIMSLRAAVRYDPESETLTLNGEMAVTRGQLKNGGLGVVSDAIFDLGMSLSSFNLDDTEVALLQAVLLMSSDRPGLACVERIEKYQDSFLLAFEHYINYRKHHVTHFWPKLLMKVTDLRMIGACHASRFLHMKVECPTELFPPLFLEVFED
Description: NIH Molecular Libraries Probe Production Network [MLPCN] NIH Chemical Genomics Center [NCGC] MLPCN Grant: DK058080 Assay Provider: R. Kip Guy, St. Jude Children's Research Hospital NCGC Assay Overview: Thyroid receptor (TR) regulates many homeostatic processes including basal metabolism, cardiovascular function, body weight, and lipid trafficking. TR modulators are potential therapeutics for obesity and hyperlipidemias but current thyroid analogs have undesirable side effects, particularly cardiac stimulation. This secondary assay characterized selected actives identified in the qHTS for Inhibitors of the Interaction of Thyroid Hormone Receptor and Steroid Receptor Coregulator 2. The human follicular thyroid carcinoma cell line WRO (kindly provided by Dr. M. D. Ringel) stably expresses TRbeta and a luciferase reporter gene fused to TR response element. The addition of T3 ligand elevates expression of the TRE luciferase reporter. This assay measures the transcriptional activity of compounds.
NCGC Assay Protocol Summary: Cells were maintained in RPMI 1640 culture medium supplemented with 10% heat-inactivated FBS, 0.33 mg/ml hygromycin, 0.33 mg/ml geneticin, 50 units/ml penicillin, 50 ug/ml streptomycin. Cells were harvested and resuspended at 330,000 cells/ml in assay medium (50% DMEM 50% F-12 medium without Phenol-Red (Cellgro #16-405-CV), L-glutamine, 10% heat inactivated and charcoal treated FBS, 100 uM non-essential amino acid, 50 units/ml penicillin, 50 ug/ml streptomycin). Cells were dispensed at 10,000 cells/30 ul/well into 384 well plates (Corning 3917) and incubated 12 h at 37 C and 5% CO2. Compounds and T3 (100nM final concentration) were added using a pin tool and plates were incubated 16 h incubation at 37 C and 5% CO2. Following incubation, plates were equilibrated at ambient temperature for 30 min, 30 ul of Bright-Glo (Promega) was added and luminescence was detected by an EnVision (PerkinElmer).
With `CCOc1ccc(NC(=O)C(c2ccccn2)N(C(=O)CCl)c2ccc(F)cc2)cc1` (stereo not given) the “activity change, negative = inhibition” value was -6.26% (inactive). `COc1ccc(-c2nc(CS(=O)CC(=O)NCc3ccccn3)c(C)o2)cc1` (stereo not given) was tested, and the “activity change, negative = inhibition” value was -2.31% (inactive). With `CC1=NN(Cc2ccccc2)C(=O)C1` the “activity change, negative = inhibition” value was 23.4% (inactive). `Nc1cnccc1C(=O)O` was tested, and the “activity change, negative = inhibition” value was -3.24% (inactive). For `Cc1ccc(-c2nc(S(=O)(=O)c3ccc(F)cc3)c(SCC(=O)NCC3CCCO3)o2)cc1` (stereo not given), the “activity change, negative = inhibition” value was -6.71% (inactive). With `CCC(NC(=O)Nc1ccc(O)cc1)(C(F)(F)F)C(F)(F)F` the “activity change, negative = inhibition” value was 9.95% (inactive). For `C=CCNC(=O)/C(C#N)=C\c1cc(Cl)c(OCC)c(OC)c1`, the “activity change, negative = inhibition” value was -29.7% (inactive). For `Cc1ccc2c(CC(=O)Nc3c(C(=O)c4ccc(F)cc4)oc4ccccc34)coc2c1C`, the “activity change, negative = inhibition” value was 23.4% [at 59.9 µM] (inactive). `CN1N=C(C(C)(C)C)CC1=O` was tested, and the “activity change, negative = inhibition” value was 8.94% (inactive). With `Cc1nnc(SCC(=O)Nc2ccc(N(C)C)cc2)[nH]c1=O` the “activity change, negative = inhibition” value was 7.12% [at 59.9 µM] (inactive). With `Nc1cc(-c2ccncc2)c[nH]c1=O` the Potency was 14.1 µM (active). In the case of `O=C(Nc1nc2ccc(Cl)cc2s1)c1ccc(N2CCCCC2)c([N+](=O)[O-])c1`, the “activity change, negative = inhibition” value is reported as 19.6% (inactive). `C=CCSc1nnc2n(-c3ccccc3OC)c(=O)c3c4c(sc3n12)CCC4` was tested, and the “activity change, negative = inhibition” value was 0.913% (inactive). `CC1=NN(c2ccc(F)cc2)C(=O)C1C(c1cccc(O)c1)c1c(C)[nH]n(-c2ccc(F)cc2)c1=O` (stereo not given) was tested, and the “activity change, negative = inhibition” value was -12.9% (inactive). In the case of `CCOC(=O)c1cnc2nc(NCc3ccc(OC)c(OC)c3)[nH]n2c1=O`, the “activity change, negative = inhibition” value is reported as -0.994% (inactive). With `Cn1c(NNC(=O)c2c(F)cccc2F)cc(=O)n(C)c1=O` the “activity change, negative = inhibition” value was 1.12% (inactive). For `CCc1ccc2c(c1)c1nc(C)sc1n2CC`, the “activity change, negative = inhibition” value was 17.3% (inactive). `CN(C)c1cc(Cl)c2nonc2c1N` was tested, and the “activity change, negative = inhibition” value was 15.2% (inactive). In the case of `CN1c2ccccc2C(C)(C)C12C=Nc1c(ccc3ccccc13)O2` (stereo not given), the Potency is reported as 4.47 µM (active). For `CCC(CNc1cc(OC)cc2cccnc12)NC1CCCCC1` (stereo not given), the Potency was 6.31 µM (active). For `Cc1ccc(OC(=S)Nc2ccc(O)cc2)cc1`, the “activity change, negative = inhibition” value was -22% (inactive). For `O=C(NNc1cc(N2CCOCC2)nc(N2CCOCC2)n1)c1ccc([N+](=O)[O-])cc1`, the “activity change, negative = inhibition” value was -19.3% (inactive). In the case of `Cc1nc2ccccc2n2c(O)c(CC(=O)O)cc12`, the “activity change, negative = inhibition” value is reported as -9.96% (inactive). With `CN1CCc2ccc3c4c2[C@]1(C)Cc1cccc(c1-4)OCO3` the Potency was 7.94 µM (active). With `O=c1cc(C23CC4CC(CC(C4)C2)C3)[nH][nH]1` the “activity change, negative = inhibition” value was 11.1% (inactive). For `COc1cc(NC(C)CCCN)c2ncccc2c1` (stereo not given), the Potency was 22.4 µM (active). In the case of `CCOc1cc(N2CCOCC2)c(OCC)cc1NC(C)C(=O)N1CCN(CC)CC1` (stereo not given), the “activity change, negative = inhibition” value is reported as 12% (inactive). With `CCOc1cc(C(c2c(C)[nH][nH]c2=O)c2c(C)[nH][nH]c2=O)ccc1OS(=O)(=O)c1ccc(C)cc1` the “activity change, negative = inhibition” value was 18.7% (inactive). With `Cc1cc(C)cc(OCC(=O)NCCc2nc3ccccc3[nH]2)c1` the “activity change, negative = inhibition” value was 6.99% [at 59.9 µM] (inactive). `Nc1cccnc1Sc1cc(Cl)c(Cl)cc1Cl` was tested, and the “activity change, negative = inhibition” value was -26.2% (inactive). With `O=C(O)[C@H]1CN(CCCP(=O)(O)O)CCN1` the “activity change, negative = inhibition” value was -100% [at 59.9 µM] (inactive). With `CC(NC(=O)Nc1ccc(O)cc1)(C(F)(F)F)C(F)(F)F` the “activity change, negative = inhibition” value was -0.554% (inactive). In the case of `CCOC(=O)C(NC(=O)Nc1ccc(O)cc1)(c1ccccc1)C(F)(F)F` (stereo not given), the “activity change, negative = inhibition” value is reported as 24.2% (inactive). In the case of `CCCc1nc2c(=O)n(C)c(=O)nc-2n(C)n1`, the Potency is reported as 0.794 µM (active). `Cn1cc(/C=C2\SC(=S)N(NC(=O)c3ccccc3)C2=O)c2ccccc21` was tested, and the “activity change, negative = inhibition” value was 2.16% (inactive). With `COc1cc(NCCCC(C)N)c2ncccc2c1` (stereo not given) the Potency was 3.16 µM (active). In the case of `CCSc1ncc(Cl)c(C(=O)Nc2nc3ccc(OC)cc3s2)n1`, the “activity change, negative = inhibition” value is reported as -4.44% [at 59.9 µM] (inactive). With `Cc1cccc(S(=O)(=O)c2cn(Cc3ccccc3)c3cc(N4CCC(C)CC4)c(F)cc3c2=O)c1` the “activity change, negative = inhibition” value was 0.761% [at 59.9 µM] (inactive). For `COc1ccc2ccc3c(c2c1)N=CC1(O3)N(C)c2ccccc2C1(C)C` (stereo not given), the “activity change, negative = inhibition” value was -22.8% (inactive). With `CN1c2ccccc2C(C)(C)C12C=Nc1c(cc(N3CCOCC3)c3ccccc13)O2` (stereo not given) the “activity change, negative = inhibition” value was 13.7% (inactive).
